Sampled rows, rich in hits. Any-hit rate of the full collection: about 3.8%.
NLRP3 yeast inh = NALP3 inhibition in yeast | Yeast reconstituted NLRP3/ASC/caspase-1, beta-gal luminescence, 24 h | inhibition, % at 10 µM | hit rate 0.39% among 330,000;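 active = inhibition of 50% or more; inactive = inhibition below 50%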
tim23-1 inh = inhibits growth of tim23-1 mutant yeast. inhibition, % at 20 µM. hit rate 1.3% among 330,000. S. cerevisiae tim23-1 growth, BacTiter-Glo luminescence, 24 h;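 active = growth inhibition of the mutant yeast at or above 50%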;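 note: temperature-sensitive mutant grown at 25 °C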
CR mimetic SO = lowers age-related superoxide in aged yeast cells | hit rate 0.18% among 330,000 | AID 2690 | S. cerevisiae aged cells, superoxide DHE fluorescence; hits give low values | superoxide response (% of plate mean), % at 10 µM;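 active = superoxide response under a set limit, about three screen SD below normal, cut at about 65% in these data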;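 note: yeast aged for seven days with compound at 30 °C before DHE staining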
tim10-1 inh = inhibits growth of tim10-1 mutant yeast; S. cerevisiae tim10-1 ts strain growth, BacTiter-Glo, 24 h; hit rate 2.2% among 330,000; inhibition, % at 20 µM;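 active = inhibition of at least 40%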;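 note: mutant grown at 25 °C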
TIM10 inh = inhibits growth of TIM10 yeast strain. inhibition, % at 10 µM. S. cerevisiae TIM10 strain growth, BacTiter-Glo luminescence, 24 h. AID 463195. hit rate 1.4% among 330,000;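 active = inhibition of 40% or more at the single tested concentration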;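 note: wild-type TIM10 isogenic control strain grown at permissive 25 °C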
NALP3 yeast conf = NALP3 inhibition confirmation in yeast; shares compounds with NLRP3 yeast inh; yeast expressing human NALP3, luminescence; inhibition, % at 10 µM; hit rate 81% among 1,300; in the data active = inhibition above about 48%
Casp1-ASC yeast = caspase-1-ASC yeast counter-screen hit; shares compounds with NLRP3 yeast inh; yeast expressing Caspase-1-ASC, luminescence counter screen; inhibition, % at 10 µM; hit rate 66% among 1,000
NALP3 yeast rt = retest-confirmed inhibitor of NALP3 in yeast; yeast expressing human NALP3, luminescence read-out; inhibition, % at 10 µM; hit rate 53% among 1,000; shares compounds with NLRP3 yeast inh
tim10-1 conf = tim10-1 yeast growth inhibition, confirmed; shares compounds with tim10-1 inh; S. cerevisiae tim10-1 ts strain growth, BacTiter-Glo, 24 h; inhibition, % at 20 µM; hit rate 56% among 7,400;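 active = inhibition of yeast growth at or above a set limit in either of two repeat tests at 20 µM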;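 note: tim10-1 mutant grown at permissive 25 °C to find synthetic lethal compounds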
tim10 confirm = confirmation of TIM10 yeast growth inhibitors. shares compounds with TIM10 inh. inhibition, % at 10 µM. hit rate 63% among 4,600. S. cerevisiae tim10 strain growth, BacTiter-Glo luminescence, 24 h;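 active = inhibition of yeast growth at or above a set limit in either of two replicates at 10 µM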; note: this counterscreen used the strain with wild-type TIM10
tim23-1 conf = confirmation of tim23-1 mutant yeast growth inhibitors; hit rate 83% among 4,400; S. cerevisiae tim23-1 growth, BacTiter-Glo luminescence, 24 h; shares compounds with tim23-1 inh; AID 463218; inhibition, % at 20 µM;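 active = inhibition above about 39% in either of two replicate wells at 20 µM, limit read from the data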;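 note: temperature-sensitive tim23-1 mutant grown at 25 °C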
Numbers stand for hits; 0 = inactive; - = no result shown. Cut-off read from the data, not from the text of the source, unless noted: active = inhibition above about 50%; inactive = the rest.

SMILES	NLRP3 yeast inh	tim23-1 inh	CR mimetic SO	tim10-1 inh	TIM10 inh	NALP3 yeast conf	Casp1-ASC yeast	NALP3 yeast rt	tim10 confirm	tim23-1 conf	others
CCOC(=O)C1CCN(C(=O)COc2ccc(Br)cc2)CC1	0	0	0	0	0	-	-	-	-	-
O=C(Nc1ccc(Cl)c(S(=O)(=O)N2CCOCC2)c1)c1ccccc1-c1ccc(C(F)(F)F)cc1	0	0	0	0	0	-	-	-	-	-
Cc1ccc2nc(NC(=O)Cn3nc(C)c([N+](=O)[O-])c3C)sc2c1	0	50.8	0	0	47.6	0	-	-	0	64.6
O=Cc1cn(-c2ccccc2)nc1-c1ccc2c(c1)OCCO2	50.2	72.4	0	52.6	47.2	57.0	52.5	59.5	62.0	78.2	tim10-1 conf=58.5
CN(C)C(=O)CCc1ccc2c3c([nH]c2c1)[C@]1(C)[C@@H](C(=O)N2CCCCC2)C[C@H](CC(=O)NCC24CC5CC(CC(C5)C2)C4)C(=O)N1CC3	-	0	0	0	0	-	-	-	-	-
Cn1c(CN2CCOCC2)nnc1SCC(=O)Nc1cc(Cl)ccc1Cl	0	0	0	0	0	-	-	-	-	-
Cc1cccc(NCc2cc(Cl)cc(Cl)c2O)n1	53	52	0	43	0	51	57	56	-	56	tim10-1 conf=0
CC(C)(O)c1cc2ccc(C#Cc3ccsc3)cc2c(=O)o1	65.3	60.3	0	0	0	51.4	67.2	58.1	-	0
Cc1cccc2sc(N(CCCN(C)C)C(=O)c3sc4ccccc4c3Cl)nc12	0	0	0	0	0	-	-	-	-	-
CCCCCCCCCn1c2c(c(=N)c3c1CCC3)CCC2	59	67	0	64	48	65	0	55	50	83	tim10-1 conf=60
Cc1cc(C(=O)CCl)c(C)n1CCc1ccccc1	0	66	0	0	0	0	-	-	-	0
C=CCNC(=O)CSCc1ccc(Br)cc1	0	0	0	0	0	-	-	-	-	-
C=CCSc1n[nH]c(-c2cccs2)n1	0	0	0	0	0	-	-	-	-	-
COC(=O)c1ccc2nc(NC(=O)C3CCCCC3)sc2c1	0	0	0	0	0	-	-	-	-	-
C/C(=N\NC(=O)c1ccccc1O)C1C(=O)c2ccccc2C1=O	87	73	0	54	73	92	92	84	70	79	tim10-1 conf=52
COc1cc(NC(=O)c2nccnc2N)cc(C(=O)Nc2cccc(C(F)(F)F)c2)c1	0	0	0	0	0	-	-	-	-	-
Cc1ccc2[nH]c3ccccc3c(=O)c2c1	53.0	58.5	0	0	0	61.5	61.0	56.1	-	50.5
Cc1ccc(-c2csc(NC(=O)c3ccc(Br)cc3)c2C(=O)O)cc1	91	84	0	81	82	96	95	88	93	89	tim10-1 conf=82
O=C(Nc1ccccc1N1CCN(C(=O)c2ccccc2)CC1)c1ccccc1Cl	0	0	0	0	0	-	-	-	-	-
O=C(CSc1nnc(CNC(=O)c2ccco2)o1)Nc1nc2ccccc2s1	0	0	0	0	0	-	-	-	-	-
Cc1ccc(C(C[N+](=O)[O-])c2c(-c3ccccc3O)[nH][nH]c2=O)cc1 (stereo unspecified)	50.8	66.1	0	43.8	0	50.7	77.4	58.1	-	56.0	tim10-1 conf=37.5
CC(C)c1ccc(-c2csc(NC(=O)c3cccs3)c2C(=O)O)cc1	71	67	0	76	81	84	76	74	92	89	tim10-1 conf=86
CN1CCN(c2cc(-c3ccccc3)nc3cc(-c4ccc(F)cc4)nn23)CC1	52	55	0	0	0	63	68	66	-	43
Cc1ccc(C(=O)N2CCCC(c3ccc(Cl)cc3)=N2)cc1	0	0	0	0	0	-	-	-	-	-
CCOc1cc(/C=C\[N+](=O)[O-])ccc1OCC(=O)Nc1ccccc1C	58	58	0	0	56	0	-	-	0	78
SMILES	NLRP3 yeast inh	tim23-1 inh	CR mimetic SO	tim10-1 inh	TIM10 inh	NALP3 yeast conf	Casp1-ASC yeast	NALP3 yeast rt	tim10 confirm	tim23-1 conf	others
COc1ccc(C(=O)/C=C2/C(=O)Nc3ccccc32)c(OC)c1	69	70	0	50	68	82	76	80	67	0	tim10-1 conf=59
CCCCCCCCn1c(=O)c(C(=O)OC)c(N)c2ccccc21	60	64	0	0	0	0	-	-	-	44
CCc1ccccc1NC(=S)Nn1cnnc1	0	0	0	0	0	-	-	-	-	-
Cc1ccc(CNc2nc(C)nc3sc4c(c23)CCC4)cc1	0	0	0	0	0	-	-	-	-	-
O=C(NC(=S)Nc1ccccc1Br)C1CCCCC1	53.3	56.2	0	0	0	0	59.4	0	-	0
O=C(/C=C/c1ccccc1Cl)Nc1ccccc1	65	65	0	0	0	75	79	74	-	58
O=C(c1ccc2c(c1)OCO2)N1CCc2ccccc21	0	0	0	0	0	-	-	-	-	-
CCOC(=O)c1cnc(SC)nc1N	0	0	0	0	0	-	-	-	-	-
Cc1nc2nc(-c3cccs3)[nH]c2cc1Br	54	61	0	0	0	76	60	63	-	55
O=C(COC(=O)c1cc(S(=O)(=O)N2CCOCC2)ccc1F)c1ccccc1	0	0	0	0	0	-	-	-	-	-
CC(C)N(CC#CC(O)(c1ccccc1)c1ccccc1)C(C)C	0	0	0	0	0	-	-	-	-	-
C[C@@]12C(=O)Nc3ccc(Cl)cc3C(=O)N1[C@H]1c3ccccc3OC[C@@H]1[C@@H]2c1ccccc1	79	61	0	0	0	91	70	66	-	57
CCOc1nc(-c2ccccc2)ncc1Oc1ccccc1	0	0	0	0	0	-	-	-	-	-
O=C(NC1=NCCS1)c1sc2ccccc2c1Cl	51.5	72.8	0	0	46.1	62.6	-	-	37.1	80.1
c1ccc(-c2cc3cc4c(cc3cn2)OCO4)cc1	55	62	0	0	0	58	71	67	-	50
CC1CCCC(NC(=O)COC(=O)Cc2ccc(Cl)cc2)C1C (stereo unspecified)	0	0	0	0	0	-	-	-	-	-
CC(C)(C)C1CCC(=NOC(=O)c2ccc(F)cc2)CC1 (stereo unspecified)	59	67	0	45	85	79	54	0	83	62	tim10-1 conf=0
CN1CCN(S(=O)(=O)c2ccc(SCCOc3ccc(Cl)cc3)nc2)CC1	73.7	60.9	0	0	64.7	74.3	0	0	68.9	38.6
O=c1[nH]c(NC2CCCCC2)c([N+](=O)[O-])c(=O)[nH]1	0	0	0	0	0	-	-	-	-	-
Cc1ccc(-c2csc(NC(=O)c3cccc(C)c3)c2C(=O)O)cc1	65	83	0	72	83	70	66	61	90	89	tim10-1 conf=84
CCn1ccnc1CNC(=O)c1ccc(OC2CCN(C(=O)COC)CC2)cc1	0	0	0	0	0	-	-	-	-	-
COc1cc(NC(=O)COC(=O)CNC(=O)C2CCCCC2)cc(OC)c1	0	0	0	0	0	-	-	-	-	-

Assay outcomes as filed in PubChem.
